PubChem BioAssay (EPA / NIEHS)
Inconclusive results are not listed. The source made the active and inactive calls. Rule for the calls, unless noted: active = hit-call score of the fitted dose curve at least 0.9, where 1 is the maximum; inconclusive = response in the unintended direction; inactive = score below 0.9.

Experiments:
[1] = ATG_TCF_b_cat_CIS: Attagene CIS-FACTORIAL HepG2 Assay for human T-Cell-Factor with beta-catenin (TCF/b-cat) (AID 2282965; active = hit-call score of the fitted dose curve at least 0.9, where 1 is the maximum; inactive = score below 0.9); details: HepG2 TCF/beta-catenin cis-reporter transcription, actives raise or lower the signal
Outline: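 Endogenous TCF/LEF activity read as reporter transcript level via RT-PCR and capillary electrophoresis fluorescence in transfected HepG2, 24 h exposure; gain or loss of signal fitted against DMSO controls.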

[2] = ATG_VDRE_CIS: Attagene CIS-FACTORIAL HepG2 Assay for human Vitamin D Receptor Element (VDRE) (AID 2282968; active = hit-call score of the fitted dose curve at least 0.9, where 1 is the maximum; inactive = score below 0.9); details: HepG2 VDRE cis-reporter transcription, actives raise or lower the signal
Outline: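 Reporter mRNA induction, quantified by capillary electrophoresis of fluorescently labelled RT-PCR products, was read 24 h after dosing HepG2 cells carrying transiently transfected cis-regulated reporter units; gain or loss relative to DMSO.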

[3] = biological target: X-box-binding protein 1 (Homo sapiens) (UniProt P17861); test: ATG_Xbp1_CIS: Attagene CIS-FACTORIAL HepG2 Assay for human X-box Binding Protein 1 (XBP1) (AID 2282972; active = hit-call score of the fitted dose curve at least 0.9, where 1 is the maximum; inactive = score below 0.9); details: HepG2 XBP1 cis-element reporter, Attagene multiplex; actives raise or lower the signal
Outline: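 HepG2, transient MRTU transfection (cis-promoter driven), 24 h compound exposure. Total RNA → oligo(dT) RT → PCR → 6-FAM labeling → HpaI cut → CE. Bidirectional fit vs DMSO.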

[4] = biological target: Oxysterols receptor LXR-alpha (Homo sapiens) (UniProt Q13133); test: ATG_LXRa_TRANS: Attagene TRANS-FACTORIAL HepG2 Assay for human Liver X Receptor alpha (LXRa) (AID 2282980); details: HepG2 Attagene TRANS reporter, LXRa transactivation
Outline: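 Chemical-induced reporter mRNA measured by RT-PCR with fluorescent labelling and capillary electrophoresis after 24 h dosing of transiently transfected HepG2 cells expressing exogenous NR-Gal4 chimeras; increases scored against DMSO baseline.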

[5] = biological target: Oxysterols receptor LXR-beta (Homo sapiens) (UniProt P55055); test: ATG_LXRb_TRANS: Attagene TRANS-FACTORIAL HepG2 Assay for human Liver X Receptor beta (LXRb) (AID 2282981); details: HepG2 Attagene TRANS GAL4-LXRb reporter, mRNA
Outline: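 Transient transfection HepG2 (multiplexed RTUs, GAL4-UAS); NR-Gal4 chimera; 24 h exposure; RNA → RT-PCR → 6-FAM primer extension → HpaI → CE; increase vs DMSO.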

[6] = ATG_M_06_TRANS: Attagene TRANS-FACTORIAL HepG2 Assay for M06 Transcription Factor (Internal Marker) (AID 2282983); details: HepG2 Attagene TRANS M06 internal marker reporter
Outline: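 Cells: HepG2, transient multi-reporter transfection. Exposure: 24 h. Detection: RT-PCR, 6-FAM labelling, HpaI digestion (2 h, 37 °C), capillary electrophoresis. Baseline: DMSO.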

[7] = ATG_M_32_TRANS: Attagene TRANS-FACTORIAL HepG2 Assay for M32 Transcription Factor (Internal Marker) (AID 2282984); details: HepG2 Attagene TRANS M32 internal marker reporter
Outline: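 Measures reporter mRNA induction in human HepG2 liver cells after 24 h chemical treatment. Transcripts from transiently transfected GAL4-UAS reporter units are amplified, fluorescently labelled and sized by capillary electrophoresis; gain of signal relative to DMSO.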

[8] = biological target: Nuclear receptor subfamily 4 group A member 2 (Homo sapiens) (UniProt P43354); test: ATG_NURR1_TRANS: Attagene TRANS-FACTORIAL HepG2 Assay for human Nuclear Receptor Related Protein 1 (NURR1) (AID 2282985); details: HepG2 Attagene TRANS reporter, mRNA readout
Outline: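 Transient transfection of HepG2, human liver cells, with multiple GAL4-UAS reporter transcription units. Cells dosed 24 h, RNA isolated, reverse-transcribed, PCR-amplified, FAM-labelled, HpaI-digested, sized by capillary electrophoresis. DMSO served as negative control.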

[9] = biological target: Transcriptional activator Myb (Homo sapiens) (UniProt P10242); test: ATG_Myb_CIS: Attagene CIS-FACTORIAL HepG2 Assay for human Myeloblastosis (Myb) Proto-Oncogene Transcription Factor (AID 2282986; active = hit-call score of the fitted dose curve at least 0.9, where 1 is the maximum; inactive = score below 0.9); details: HepG2 Attagene CIS-FACTORIAL Myb reporter transcription; actives raise or lower the signal
Outline: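 Reporter transcript levels, quantified by fluorescent RT-PCR and capillary electrophoresis, serve as the read-out. Transfected HepG2 cells carrying cis-promoter reporter units are dosed for 24 hours, and curves are fitted bidirectionally against DMSO controls.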

[10] = biological target: Estrogen receptor (Homo sapiens) (UniProt P03372); test: ATG_ERa_TRANS: Attagene TRANS-FACTORIAL HepG2 Assay for human Estrogen Receptor alpha (ERa) (AID 2282970); details: HepG2 Attagene TRANS ERa GAL4 reporter, mRNA
Outline: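 Cells: HepG2, transiently transfected. Construct: GAL4-UAS reporter units regulated by exogenous NR-Gal4 chimeras. Time: 24 h. Detection: reporter mRNA by RT-PCR, capillary electrophoresis, fluorescence. Baseline: DMSO, upward fitting.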

[11] = ATG_M_19_TRANS: Attagene TRANS-FACTORIAL HepG2 Assay for M19 Transcription Factor (Internal Marker) (AID 2282974); details: HepG2 Attagene TRANS-FACTORIAL M19 internal marker reporter
Outline: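 Fluorescence of 6-FAM-labelled reporter cDNA fragments, separated by capillary electrophoresis, served as the readout. These derived from HepG2 cells carrying transfected GAL4-UAS reporter units after 24 h dosing, with DMSO as negative control.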

[12] = ATG_GAL4_TRANS: Attagene TRANS-FACTORIAL HepG2 Assay for GAL4 (Internal Marker) (AID 2282976); details: HepG2 Attagene TRANS GAL4 internal marker reporter
Outline: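 In transfected human HepG2 liver cells dosed 24 h, GAL4 reporter mRNA serves as a baseline marker. Detection by RT-PCR with fluorescent capillary electrophoresis, activity fitted upward relative to DMSO.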

[13] = biological target: Glucocorticoid receptor (Homo sapiens) (UniProt P04150); test: ATG_GR_TRANS: Attagene TRANS-FACTORIAL HepG2 Assay for human Glucocorticoid Receptor (GR) (AID 2282978); details: HepG2 Attagene TRANS GR reporter, mRNA transcription;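 note: activators score as hits since higher reporter transcript over DMSO is fitted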
Outline: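 Fluorescent capillary-electrophoresis quantitation of reporter mRNA is the readout, taken 24 h after dosing human HepG2 cells carrying transiently transfected GAL4-UAS reporter units activated by chimeric NR-GAL4 fusions; activity scored as induction over DMSO.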

[14] = biological target: Bile acid receptor (Homo sapiens) (UniProt Q96RI1); test: ATG_FXR_TRANS: Attagene TRANS-FACTORIAL HepG2 Assay for Farnesoid X Receptor (FXR) (AID 2282979); details: HepG2 Attagene TRANS FXR-GAL4 reporter transcription;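 note: hits raise reporter mRNA above DMSO so AC50 marks FXR activation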
Outline: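 Reporter transcripts from transfected HepG2 cells were measured 24 h after dosing, using RT-PCR with capillary electrophoresis of 6-FAM-labelled fragments. The read-out reflects activity of exogenous FXR-Gal4 chimera on GAL4-UAS units, with induction relative to DMSO.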

[15] = biological target: Hepatocyte nuclear factor 4-alpha (Homo sapiens) (UniProt P41235); test: ATG_HNF4a_TRANS: Attagene TRANS-FACTORIAL HepG2 Assay for human Hepatocyte Nuclear Factor 4 alpha (HNF4a) (AID 2282982); details: HepG2 HNF4a transactivation reporter, mRNA readout
Outline: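 Readout is fluorescent reporter-transcript fragments resolved by capillary electrophoresis after RT-PCR from HepG2 cells dosed for 24 h. Cells carried transfected GAL4-UAS reporter constructs measuring exogenous NR-GAL4 chimera activity; DMSO served as baseline.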

[16] = biological target: Nuclear receptor subfamily 1 group I member 3 (Homo sapiens) (UniProt Q14994); test: ATG_CAR_TRANS: Attagene TRANS-FACTORIAL HepG2 Assay for human Constitutive Androstane Receptor (CAR) (AID 2282969); details: HepG2 Attagene TRANS-FACTORIAL CAR reporter;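 note: activators raise reporter mRNA above DMSO so AC50 marks induction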
Outline: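 Readout is reporter mRNA induction, quantified by fluorescent primer extension and capillary electrophoresis after RT-PCR. Cells were HepG2 transiently carrying chimeric NR-Gal4 constructs with GAL4-UAS reporters, treated for 24 h; activity scored upward from DMSO.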

[17] = ATG_TGFb_CIS: Attagene CIS-FACTORIAL HepG2 Assay for human Transforming Growth Factor (TGF) (AID 2282967; active = hit-call score of the fitted dose curve at least 0.9, where 1 is the maximum; inactive = score below 0.9); details: HepG2 Attagene CIS TGFb reporter, mRNA transcription; actives raise or lower the signal
Outline: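 Readout: fluorescently labeled reporter cDNA fragments resolved by capillary electrophoresis after RT-PCR. Transfected HepG2 cells dosed for 24 h; endogenous TF activity at TGFB1-linked cis element; gain or loss fitted relative to DMSO.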

[18] = biological target: Steroid hormone receptor ERR1 (Homo sapiens) (UniProt P11474); test: ATG_ERRa_TRANS: Attagene TRANS-FACTORIAL HepG2 Assay for human Estrogen-Related Receptor alpha (ERRa) (AID 2282971); details: HepG2 Attagene TRANS reporter, ERRa transactivation
Outline: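 Reporter transcripts from ERRa-Gal4 chimera activity measured in transiently transfected human HepG2 cells 24 hours after dosing, using RT-PCR with 6-FAM primer extension, HpaI digestion and capillary electrophoresis; DMSO is baseline.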

[19] = biological target: Estrogen-related receptor gamma (Homo sapiens) (UniProt P62508); test: ATG_ERRg_TRANS: Attagene TRANS-FACTORIAL HepG2 Assay for human Estrogen-Related Receptor gamma (ERRg) (AID 2282977); details: HepG2 Attagene TRANS reporter, ERRg transactivation;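 note: hits increase reporter signal over DMSO so potencies reflect activators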
Outline: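 HepG2 cells transiently transfected with multiplexed GAL4-UAS reporter units driven by chimeric NR-Gal4 proteins; 24 h exposure. Reporter mRNA quantified by RT-PCR, fluorescent labelling, HpaI digestion and capillary electrophoresis; gain of signal vs DMSO.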

Measured: AC50

Sequence of Oxysterols receptor LXR-alpha (Homo sapiens) (Q13133 whole entry, looked up, the tested form may be a part): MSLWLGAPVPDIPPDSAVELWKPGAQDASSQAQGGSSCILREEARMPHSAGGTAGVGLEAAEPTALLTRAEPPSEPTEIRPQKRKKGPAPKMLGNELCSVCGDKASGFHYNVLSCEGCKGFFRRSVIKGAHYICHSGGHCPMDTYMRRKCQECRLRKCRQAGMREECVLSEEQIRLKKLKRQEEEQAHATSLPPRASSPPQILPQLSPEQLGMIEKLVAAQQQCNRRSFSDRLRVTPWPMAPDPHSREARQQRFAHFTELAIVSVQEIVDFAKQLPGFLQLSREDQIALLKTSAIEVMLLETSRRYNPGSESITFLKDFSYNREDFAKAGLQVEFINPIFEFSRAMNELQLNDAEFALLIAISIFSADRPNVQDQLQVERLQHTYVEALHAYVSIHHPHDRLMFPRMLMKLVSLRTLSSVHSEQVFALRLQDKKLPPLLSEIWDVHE
Sequence of X-box-binding protein 1 (Homo sapiens) (P17861 whole entry, looked up): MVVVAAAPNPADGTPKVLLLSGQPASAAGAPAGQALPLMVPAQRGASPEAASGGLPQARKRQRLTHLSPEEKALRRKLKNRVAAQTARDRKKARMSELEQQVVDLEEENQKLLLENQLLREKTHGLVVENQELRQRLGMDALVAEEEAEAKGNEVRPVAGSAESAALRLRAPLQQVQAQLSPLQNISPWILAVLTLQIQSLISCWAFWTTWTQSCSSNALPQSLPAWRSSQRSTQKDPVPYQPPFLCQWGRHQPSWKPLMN
Sequence of Steroid hormone receptor ERR1 (Homo sapiens) (P11474 whole entry, looked up, the tested form may be a part): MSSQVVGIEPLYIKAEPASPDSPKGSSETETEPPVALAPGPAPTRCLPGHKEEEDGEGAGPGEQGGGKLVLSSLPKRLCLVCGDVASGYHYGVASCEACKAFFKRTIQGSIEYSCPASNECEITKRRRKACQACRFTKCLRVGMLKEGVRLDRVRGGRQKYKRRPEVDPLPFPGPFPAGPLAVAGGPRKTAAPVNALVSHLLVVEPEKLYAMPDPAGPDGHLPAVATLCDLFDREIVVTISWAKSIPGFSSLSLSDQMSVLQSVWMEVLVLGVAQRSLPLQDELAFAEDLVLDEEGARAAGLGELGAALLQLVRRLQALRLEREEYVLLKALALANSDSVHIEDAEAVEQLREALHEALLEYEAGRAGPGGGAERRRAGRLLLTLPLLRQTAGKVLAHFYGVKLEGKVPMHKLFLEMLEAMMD
Sequence of Bile acid receptor (Homo sapiens) (Q96RI1 whole entry, looked up, the tested form may be a part): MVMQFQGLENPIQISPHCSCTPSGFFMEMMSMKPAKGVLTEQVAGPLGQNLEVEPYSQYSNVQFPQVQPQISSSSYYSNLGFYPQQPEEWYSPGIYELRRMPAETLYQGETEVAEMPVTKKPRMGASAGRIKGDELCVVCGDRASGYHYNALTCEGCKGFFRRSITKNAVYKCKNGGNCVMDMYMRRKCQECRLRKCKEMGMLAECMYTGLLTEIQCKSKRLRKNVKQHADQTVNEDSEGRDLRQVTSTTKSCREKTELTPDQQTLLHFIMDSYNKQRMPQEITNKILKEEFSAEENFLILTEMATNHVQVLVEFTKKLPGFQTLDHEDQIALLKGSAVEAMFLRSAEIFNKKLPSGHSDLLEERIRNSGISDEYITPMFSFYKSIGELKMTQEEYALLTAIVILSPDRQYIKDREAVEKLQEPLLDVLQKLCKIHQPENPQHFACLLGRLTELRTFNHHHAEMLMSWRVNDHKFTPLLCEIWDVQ
Sequence of Estrogen receptor (Homo sapiens) (P03372 whole entry, looked up, the tested form may be a part): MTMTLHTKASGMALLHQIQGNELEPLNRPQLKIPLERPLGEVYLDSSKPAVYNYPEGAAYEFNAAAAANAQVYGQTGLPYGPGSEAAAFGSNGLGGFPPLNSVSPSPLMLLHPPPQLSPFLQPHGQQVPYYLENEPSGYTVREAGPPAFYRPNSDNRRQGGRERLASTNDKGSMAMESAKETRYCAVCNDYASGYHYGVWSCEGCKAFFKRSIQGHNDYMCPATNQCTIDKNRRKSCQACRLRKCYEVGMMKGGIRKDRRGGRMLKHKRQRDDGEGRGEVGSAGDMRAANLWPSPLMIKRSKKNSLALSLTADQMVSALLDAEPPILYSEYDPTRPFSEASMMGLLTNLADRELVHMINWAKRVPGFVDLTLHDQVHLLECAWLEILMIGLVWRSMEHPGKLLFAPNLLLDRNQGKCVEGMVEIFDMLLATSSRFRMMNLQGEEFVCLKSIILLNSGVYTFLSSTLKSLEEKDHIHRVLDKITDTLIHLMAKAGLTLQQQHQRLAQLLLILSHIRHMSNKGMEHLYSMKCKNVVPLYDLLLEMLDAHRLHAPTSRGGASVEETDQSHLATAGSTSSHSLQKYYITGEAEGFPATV
Sequence of Hepatocyte nuclear factor 4-alpha (Homo sapiens) (P41235 whole entry, looked up, the tested form may be a part): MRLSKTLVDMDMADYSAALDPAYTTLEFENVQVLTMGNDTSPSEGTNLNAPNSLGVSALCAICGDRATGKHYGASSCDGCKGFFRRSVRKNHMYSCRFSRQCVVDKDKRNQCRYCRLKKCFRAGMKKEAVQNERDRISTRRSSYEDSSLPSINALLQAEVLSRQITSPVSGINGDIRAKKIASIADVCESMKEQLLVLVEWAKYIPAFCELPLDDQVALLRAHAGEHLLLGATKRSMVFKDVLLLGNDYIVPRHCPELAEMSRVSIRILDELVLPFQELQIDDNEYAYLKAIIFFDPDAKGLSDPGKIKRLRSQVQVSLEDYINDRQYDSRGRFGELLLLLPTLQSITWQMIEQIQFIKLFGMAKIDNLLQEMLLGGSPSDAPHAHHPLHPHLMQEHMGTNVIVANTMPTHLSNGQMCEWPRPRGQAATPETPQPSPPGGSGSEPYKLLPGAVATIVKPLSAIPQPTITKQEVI
Sequence of Nuclear receptor subfamily 4 group A member 2 (Homo sapiens) (P43354 whole entry, looked up, the tested form may be a part): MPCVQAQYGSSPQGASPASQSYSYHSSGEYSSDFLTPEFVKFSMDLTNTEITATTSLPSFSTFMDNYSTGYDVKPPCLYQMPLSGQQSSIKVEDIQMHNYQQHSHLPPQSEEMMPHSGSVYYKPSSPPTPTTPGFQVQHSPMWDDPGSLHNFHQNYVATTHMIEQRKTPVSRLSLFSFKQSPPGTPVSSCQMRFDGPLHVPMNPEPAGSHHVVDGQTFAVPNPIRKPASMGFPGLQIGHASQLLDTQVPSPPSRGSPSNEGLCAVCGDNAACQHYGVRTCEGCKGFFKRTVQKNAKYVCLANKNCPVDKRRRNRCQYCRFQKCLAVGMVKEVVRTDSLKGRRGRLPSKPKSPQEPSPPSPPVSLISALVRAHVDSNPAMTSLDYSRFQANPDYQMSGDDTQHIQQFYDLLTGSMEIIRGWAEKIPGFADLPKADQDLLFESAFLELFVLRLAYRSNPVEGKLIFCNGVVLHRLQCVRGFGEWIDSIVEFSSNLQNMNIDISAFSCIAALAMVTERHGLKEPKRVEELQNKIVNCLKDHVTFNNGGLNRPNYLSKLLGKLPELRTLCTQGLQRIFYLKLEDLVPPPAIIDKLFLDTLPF
Sequence of Oxysterols receptor LXR-beta (Homo sapiens) (P55055 whole entry, looked up, the tested form may be a part): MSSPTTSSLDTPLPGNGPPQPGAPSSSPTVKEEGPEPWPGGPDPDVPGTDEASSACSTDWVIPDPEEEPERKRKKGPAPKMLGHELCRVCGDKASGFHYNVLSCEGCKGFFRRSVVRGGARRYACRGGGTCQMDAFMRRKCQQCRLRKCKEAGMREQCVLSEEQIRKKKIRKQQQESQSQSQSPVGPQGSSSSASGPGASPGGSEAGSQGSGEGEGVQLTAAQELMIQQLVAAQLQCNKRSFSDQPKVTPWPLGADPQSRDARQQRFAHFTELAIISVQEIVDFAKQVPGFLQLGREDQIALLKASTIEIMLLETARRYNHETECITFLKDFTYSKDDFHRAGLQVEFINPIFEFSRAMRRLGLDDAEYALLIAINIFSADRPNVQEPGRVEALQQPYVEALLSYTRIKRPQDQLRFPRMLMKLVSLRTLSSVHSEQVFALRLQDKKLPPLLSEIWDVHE
Sequence of Transcriptional activator Myb (Homo sapiens) (P10242 whole entry, looked up): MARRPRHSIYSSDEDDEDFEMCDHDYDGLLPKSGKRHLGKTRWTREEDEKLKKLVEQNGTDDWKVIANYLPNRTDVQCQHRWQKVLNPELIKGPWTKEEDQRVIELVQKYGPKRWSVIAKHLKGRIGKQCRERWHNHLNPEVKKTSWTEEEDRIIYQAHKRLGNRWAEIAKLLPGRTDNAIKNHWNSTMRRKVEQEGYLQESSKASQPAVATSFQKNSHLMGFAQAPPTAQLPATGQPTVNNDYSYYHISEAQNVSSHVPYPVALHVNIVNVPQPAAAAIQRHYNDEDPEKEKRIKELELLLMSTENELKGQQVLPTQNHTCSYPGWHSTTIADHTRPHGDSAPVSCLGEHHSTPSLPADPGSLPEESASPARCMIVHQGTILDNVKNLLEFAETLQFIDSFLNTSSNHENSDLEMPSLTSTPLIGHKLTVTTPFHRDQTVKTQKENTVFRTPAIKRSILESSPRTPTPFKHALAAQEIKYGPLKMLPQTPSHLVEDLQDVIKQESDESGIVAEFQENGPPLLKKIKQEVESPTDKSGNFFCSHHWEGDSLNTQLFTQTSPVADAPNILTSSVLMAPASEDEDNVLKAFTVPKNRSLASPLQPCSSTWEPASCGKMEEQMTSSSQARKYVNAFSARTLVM
Sequence of Nuclear receptor subfamily 1 group I member 3 (Homo sapiens) (Q14994 whole entry, looked up, the tested form may be a part): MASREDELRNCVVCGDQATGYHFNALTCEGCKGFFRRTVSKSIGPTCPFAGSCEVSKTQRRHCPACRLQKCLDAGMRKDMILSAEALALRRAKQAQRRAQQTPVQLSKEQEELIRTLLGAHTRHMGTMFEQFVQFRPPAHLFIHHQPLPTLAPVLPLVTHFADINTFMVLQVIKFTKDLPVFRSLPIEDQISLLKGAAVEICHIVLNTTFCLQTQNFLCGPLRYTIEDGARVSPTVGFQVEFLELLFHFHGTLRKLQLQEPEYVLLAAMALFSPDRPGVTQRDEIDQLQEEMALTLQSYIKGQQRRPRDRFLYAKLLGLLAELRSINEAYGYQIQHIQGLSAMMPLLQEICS

COC(=O)c1ccc(O)cc1
inactive: [1] | [2] | [3] | [4] | [5] | [6] | [7] | [8] | [9]

CCCCCCCCCCCC(=O)OC
not listed: [7] | [16] | [17] | [18] | [19]
inactive: all other assays above

Oc1ccc2ccccc2c1N=Nc1ccccc1
active: [10] 2.86 µM
inactive: [1] | [16] | [3] | [4] | [5] | [15] | [6] | [8] | [9]

O=C(OCCCCCOC(=O)c1ccccc1)c1ccccc1
not listed: [2] | [5] | [6] | [7] | [13] | [14] | [18] | [19]
inactive: all other assays above

COCCOC[C@H](CC1(C(=O)NC2CCC(C(=O)O)CC2)CCCC1)C(=O)Oc1ccc2c(c1)CCC2 (stereo partly specified)
inactive: [1] | [18] | [3] | [12] | [19] | [13] | [5] | [6] | [8] | [9]
active: [2] 48.5 µM

O=C(O)CCCCC(=O)O
not listed: [4] | [6] | [10] | [12] | [16] | [17] | [18] | [19]
inactive: all other assays above

CCCc1cc(=O)[nH]c(=S)[nH]1
inactive: [1] | [3] | [11] | [12] | [15] | [6] | [7] | [8] | [9]

CNC(=O)[C@H]1O[C@@H](n2cnc3c(NCc4cc(Cl)ccc4OCc4cc(C)no4)ncnc32)[C@H](O)[C@@H]1N
inactive: [1] | [2] | [3] | [12] | [4] | [6] | [9]

CN1CCCC1=O
inactive: [1] | [2] | [3] | [4] | [5] | [6] | [8] | [9]

O=[N+]([O-])C(CO)(CO)CO
inactive: [1] | [17] | [2] | [18] | [3] | [11] | [12] | [4] | [7] | [9]

Cc1nc(-c2ccc3c(c2)CCN(CCC2CCC(NC(=O)/C=C/c4ccc(F)cc4)CC2)CC3)no1 (stereo unspecified)
inactive: [1] | [17] | [2] | [10] | [3] | [13] | [14] | [6] | [9]

CCCCCC(=O)O
not listed: [4] | [7] | [12] | [13] | [14] | [16] | [17]
inactive: all other assays above
